The text below walks through data of PubChem BioAssay AID2101 (National Center for Advancing Translational Sciences (NCATS), 2009).

Each structure is given as a SMILES string. The campaign covered roughly 330,000 compounds. About 300 (0.091%) were called active. Another 4% or so got no clear call; they are omitted. The sample holds actives, similar compounds and a random draw of the others, so the mix is not that of the screen. Values without a mark were called inactive. Calls follow the shape of the dose curve; as a rule, active = well fitted inhibition curve with a large enough effect; inconclusive = small, poorly fitted or top-dose-only effect, or effect the other way, or another doubt; inactive = no such curve, though single readings can be large or run the other way.
Potency is read from the fitted curve at half-maximal effect.

The target of the experiment is Lysosomal acid glucosylceramidase (Homo sapiens) (UniProt P04062). Briefly: qHTS Assay for Inhibitors and Activators of N370S glucocerebrosidase as a Potential Chaperone Treatment of Gaucher Disease.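 As to activity change, negative = inhibition: 0% = full enzyme activity and -100% = no enzyme basal.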 Conditions: N370S GC spleen homogenate, 4MU-glucoside fluorescence; series mostly up to 59.4 µM; activity change, negative = inhibition: at the top concentration. (In general: qHTS replaces the single test concentration by a dilution series.)
As to `CCN(CC)S(=O)(=O)c1ccc(CNC(=O)CN2C(=O)NC3(CCc4ccccc43)C2=O)cc1` (stereo not drawn), the “activity change, negative = inhibition” value was 1.57%. As to `CCNc1ncc2ncc(=O)n(Cc3cccc(OC)c3)c2n1`, the “activity change, negative = inhibition” value was 26.5%. Regarding `O=S(=O)(NC1CCN(S(=O)(=O)c2ccc3c(c2)OCCO3)CC1)c1c(F)cccc1F`, the “activity change, negative = inhibition” value was -3.77%.

Take `CC(=O)N1[C@H](C)C=C[C@]1(Cc1ccccc1)C(=O)NCc1ccccn1`: the “activity change, negative = inhibition” value is 7.18%. Regarding `COc1ccc(C2C(C#N)=C(/N=C/N3CCOCC3)OC3=C2C(=O)CC(C)(C)C3)cc1OC` (stereo not drawn), the “activity change, negative = inhibition” value was 12.4%. As to `CCCC(Cl)CCCC(Cl)CCC(Cl)CCC(Cl)CCC(Cl)CCCC(Cl)CCC` (stereo not drawn), the “activity change, negative = inhibition” value was -0.806%. `COc1ccc(CC(N)C(=O)NC2C(O)[C@H](n3cnc4c(N(C)C)ncnc43)O[C@@H]2CO)cc1` (stereo partly drawn): the “activity change, negative = inhibition” value was 1.71%. As to `CCOC(=O)C1=C(C)NC2=C(C(=O)CC(C)(C)C2)C1c1ccsc1` (stereo not drawn), the “activity change, negative = inhibition” value is 0.443%. In the case of `COC(=O)N1C(/C=C/C=C/c2ccc(OC)cc2)=Cc2ccccc2C1CC(C)=O` (stereo not drawn), the activity change, negative = inhibition is -10.4% [at 12.8 µM]. Take `COC(=O)NC(c1ccccc1)[C@]1(C(C)=O)CCCC1=O` (stereo partly drawn): the activity change, negative = inhibition is 0.29% [at 12.8 µM]. For `COc1ccccc1CNS(=O)(=O)c1cc(C(=O)NCc2ccccn2)c(Cl)cc1Cl`, the “activity change, negative = inhibition” value was -9.28%. Take `NCCC(=O)c1ccccc1N`: the “activity change, negative = inhibition” value is 2.36%. Consider `Fc1ccc(Cl)cc1-c1nc(Nc2ccncc2)c2nccnc2n1`, for which the “activity change, negative = inhibition” value is -3.89%. As for `Cc1ccc(C(=O)NCCN2CCOCC2)cc1C`, the “activity change, negative = inhibition” value is 0.992%. Take `Cc1[nH]c(C)c(S(=O)(=O)N2CCN(c3cccc(C(F)(F)F)c3)CC2)c1C(=O)N1CCCC1`: the “activity change, negative = inhibition” value is -10.1%.

Take `C=C1/C(=C\C=C2\CCCC3(C)C2CCC3C(C)/C=C/C(O)C2CC2)CC(O)CC1O` (stereo not drawn): the “activity change, negative = inhibition” value is -4.51%. With `CCOc1ccc(N(CC(=O)Nc2ccccc2F)S(=O)(=O)c2c(C)[nH]c(=O)[nH]c2=O)cc1`, the Potency was 3.16 µM (active). As to `CC(C)(O/N=C(\C(=O)N[C@@H]1C(=O)N2C(C(=O)[O-])=C(C[n+]3ccccc3)CS[C@@H]12)c1csc(N)n1)C(=O)O`, the “activity change, negative = inhibition” value was 5.35% [at 21.6 µM]. Still for that read-out and setting: next, `O=C1[C@H]2[C@H]3[C@H](O)[C@H](O)C/C(=N/OCc4ccccc4)[C@H]3CC[C@@H]2C(=O)N1Cc1ccccc1`: 4.77% [at 12.8 µM]. With `O=C(COC(=O)c1ccccc1Cl)NC1CCCCCCC1`, the “activity change, negative = inhibition” value is 1.18%. Same read-out and setting: the figure for `CC(C)(C)c1ccc(S(=O)(=O)N2CCN(C(=O)c3ccc4c(c3)C(=O)N(Cc3ccncc3)C4=O)CC2)cc1` is -4.23%; for `CC(C)c1cnc(NC(=O)Cc2ccccc2)s1` it is 21.3%. With `CN(C)CCCNC(=S)NCc1ccc(Cl)cc1`, the “activity change, negative = inhibition” value was -7.45%.

`CCN(c1ccccc1)S(=O)(=O)c1cc(C(=O)NCc2ccccn2)ccc1C`: the “activity change, negative = inhibition” value was -1.72%. Regarding `CCC(=O)c1ccc(OCC(=O)N(CC)CC2COc3ccccc3O2)cc1` (stereo not drawn), the “activity change, negative = inhibition” value was -0.293%. For `Oc1ccc(N=Cc2c(O)ccc3ccccc23)cc1`, the Potency was 12.6 µM (active). For `Cc1ccc(SCC(CC(C)C)N2CCN(CCc3ccccc3)CCC2=O)cc1` (stereo not drawn), the “activity change, negative = inhibition” value is -11.1%.

With `COc1ccc(-c2nc3c(c4c2C[C@H](c2ccccc2)OC4)CN(C(=O)C2CC2)CC3)c(C)c1`, the activity change, negative = inhibition is -14.3% [at 12.8 µM]. With `CC1Cc2ccccc2N1S(=O)(=O)c1cccc(C(=O)NCC(c2ccco2)N2CCCC2)c1` (stereo not drawn), the “activity change, negative = inhibition” value is -17.1%. The same measure, in the same setting: the figure for `C=CCN1C(=O)c2ccc(C(=O)N3CCC(C(=O)OCC)CC3)cc2C1=O` is -1.64%; for `COC(=O)c1sc(NC(=O)COC(=O)C2CCC2)c(C(=O)OC)c1C` it is -10.4%; for `CN(CC(=O)NCCc1ccc(F)cc1)CC(=O)Nc1ccc(F)c(F)c1F` it is -17.8%. Regarding `CN1CCc2nc(-c3ccccc3)c(-c3ccccc3)cc2C1`, the activity change, negative = inhibition is -2.21% [at 12.8 µM].

`CCCCC/C=C\C[C@H](O)/C=C/C=C/C=C/[C@@H](O)CCCC(=O)O`: the “activity change, negative = inhibition” value was -0.244%. Same read-out and setting: next, `C=CC(=C)CCC=C(C)C`: 10.8%; `Cn1c(N)c(C(=O)COC(=O)c2cc(C(F)(F)F)nc3c(C(F)(F)F)cccc23)c(=O)n(C)c1=O`: “inactive”; `COc1cc2c(cc1OC)CN(C(C)C(=O)Nc1cccc(S(=O)(=O)N3CCOCC3)c1)CC2` (stereo not drawn): -1.61%. For `C=CCC(C)(O)c1ccco1` (stereo not drawn), the “activity change, negative = inhibition” value is -11%.
